Bioassay records as filed in PubChem.
Shown are actives, neighbours in structure and some others; about 2.9% of the full set was active somewhere.
Rango release inh = prevents RanGTP from dissociating the Rango-importin beta complex. O95149+P62826. Biochemical FRET Rango-importin beta, RanGTP-induced dissociation. Potency, µM (highest dose often 46.1 µM), without a hit: at the highest dose activity change, negative = inhibition. 340,000 tested, 0.071% active. AID 540253; further: potency means the concentration at half of the fitted maximal effect; % of control where 0% means no effect; nearly all actives have a fitted effect of over 45% in size
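Rango (0.1 uM)–importin beta (0.25 uM) complex; RanGTP-RCC1 trigger; 45 min RT; CFP/YFP FRET read.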
TSG101-PTAP inh = blocks PTAP/TSG101 interaction to inhibit HIV-1 budding; Q99816; Fluorescence polarization, FITC-PTAP peptide / Tsg101 binding; Potency, µM (highest dose often 115 µM), for inactives: at the top dose activity change, negative = inhibition, most hits filed as inhibitors; 340,000 tested, under 10 active; active means well fitted inhibition curve with a large enough effect in the main read-out, with a control signal flat, not every such curve was filed as active; inconclusive means small, poorly fitted or top-dose-only effect, or effect the other way, or a change in a side signal; inactive means no such curve, though single readings can be large or run the other way; further: potency means the concentration at half of the fitted maximal effect; % of control where 0% means no effect
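Tsg101 binding domain (10 uM final) was mixed with compound and a FITC-labeled PTAP peptide (50 nM final) in HEPES pH 7.5 buffer with NaCl, Tween 20, EDTA and TCEP; fluorescence polarization was read after 20 min at r.t.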
DRD3 agonist = agonists of human D3 dopamine receptor; D3R DiscoveRx beta-arrestin cells, luminescence, 90 min; max activation, %; 410,000 tested, 0.58% active; AID 652048; in the data active means max activation above about 30%; further: 0% is about no effect
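Agonist mode: compounds and dopamine controls were applied to plated cells for 90 min at 37 degrees C after an overnight attachment at 1500 cells/well. Luminescent read-out followed 30 - 60 minutes at room temperature with DiscoveRx detection reagent.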
Rango-impB inh = prevents formation of the Rango-importin beta complex; AID 540263; Potency, µM (doses to about 92.2 µM), without a hit: at the highest dose inhibition of complex formation; Rango CFP/YFP FRET sensor + importin beta, 45 min; Q14974; 340,000 tested, 0.031% active;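 further: potency means the concentration at half of the fitted maximal effect; 0% = DMSO wells and 100% = buffer wells lacking importin beta; nearly all actives have a fitted effect of over 15% in size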
Target sequence (Q14974 whole entry, looked up): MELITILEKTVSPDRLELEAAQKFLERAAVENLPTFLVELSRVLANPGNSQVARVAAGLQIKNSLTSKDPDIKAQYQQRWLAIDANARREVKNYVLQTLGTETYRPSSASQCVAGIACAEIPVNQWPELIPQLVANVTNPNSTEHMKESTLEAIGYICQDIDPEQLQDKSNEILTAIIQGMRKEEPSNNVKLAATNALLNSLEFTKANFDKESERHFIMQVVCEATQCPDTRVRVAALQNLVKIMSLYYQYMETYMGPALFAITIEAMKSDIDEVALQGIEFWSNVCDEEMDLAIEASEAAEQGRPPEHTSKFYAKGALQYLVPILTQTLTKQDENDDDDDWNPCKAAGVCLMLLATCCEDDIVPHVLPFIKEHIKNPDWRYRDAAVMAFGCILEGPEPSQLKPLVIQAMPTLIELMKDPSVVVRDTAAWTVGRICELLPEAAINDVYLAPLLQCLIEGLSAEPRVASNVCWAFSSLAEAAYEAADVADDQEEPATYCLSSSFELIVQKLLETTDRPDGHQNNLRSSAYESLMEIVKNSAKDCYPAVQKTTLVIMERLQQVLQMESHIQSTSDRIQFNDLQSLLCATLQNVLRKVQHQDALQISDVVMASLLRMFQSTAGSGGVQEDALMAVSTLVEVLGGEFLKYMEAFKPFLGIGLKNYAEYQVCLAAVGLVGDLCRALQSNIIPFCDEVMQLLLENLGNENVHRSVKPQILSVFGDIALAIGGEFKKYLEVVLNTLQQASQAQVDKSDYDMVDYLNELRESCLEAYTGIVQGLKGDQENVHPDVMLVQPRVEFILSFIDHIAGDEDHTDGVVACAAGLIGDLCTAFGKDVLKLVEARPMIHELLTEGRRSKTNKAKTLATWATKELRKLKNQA
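Inhibition scored from the CFP 486 nm/YFP 530 nm FRET ratio 45 min after adding 0.125 microM importin beta to 50 nM Rango biosensor preincubated 5 min with compound (room temperature, PBS with DTT, Tween-20, BSA). No-importin wells as positive control.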
MmCpn inh = inhibitors of Methanococcus maripaludis chaperonin TRiC (MmCpn); purified Mm-Cpn ATPase, ADP Transcreener TR-FRET; Potency, µM (highest dose often 76.9 µM), inactives show top-dose activity, negative = inhibition, hits mostly inhibitors; 330,000 tested, 0.031% active; active means well fitted inhibition curve with a large enough effect; inconclusive means small, poorly fitted or top-dose-only effect; further: potency means the concentration at half of the fitted maximal effect; on the % scale 0 is the no-effect control and ±100 the full control effect; nearly all actives have a fitted effect of over 80% in size
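ATP (10 uM final) was added to archaeal chaperonin (25 nM final) after 10 min exposure to test compound at 37°C; after 30 min further incubation, ADP was detected by competitive TR-FRET.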
DRD3 antagonist = blocks the human D3 dopamine receptor. D3R cells, DiscoveRx beta-arrestin luminescence, antagonist mode; hits give low values. max response, negative = inhibition, %. 360,000 tested, 2.5% active. AID 652054; in the data active means max response below about -50%; inconclusive means no clear call, values can overlap the other calls; further: on the % scale 0 is the no-effect control and ±100 the full control effect
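Cells expressing the human receptor were seeded at 1500 cells/well, incubated overnight at 37 degrees C in 5% CO2, then exposed to library compounds with dopamine controls for 90 minutes at 37 degrees C before luminescent detection.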
An asterisk follows results filed as active; ? = inconclusive; nt = not tested or not shown. Unless noted, the call rests on the fitted dose curve.

SMILES | Rango release inh | TSG101-PTAP inh | DRD3 agonist | Rango-impB inh | MmCpn inh | DRD3 antagonist
CCCc1nc2oc3c(NCCN(C)C)ncnc3c2c2c1CCCC2 | -20% | -12% | 3 | 0% | 0% | -54*
CC(C)(C)OC(=O)N(CCc1ccccc1)Cc1ccccc1OCc1cccc(NC(=O)C2CCCC2)c1 | -3% | 2% | -11 | 9% | nt | -50*
CC1(C)C(=O)NC(=O)N1Cc1ccccc1 | 1% | 2% | -16 | -2% | 1% | -30
COc1ccc(CCNC(=O)CSc2ccc3nnc(CCNC(=O)c4ccc(C)cc4)n3n2)cc1OC | 6.5µM* | 1% | -1 | ? | nt | 15
CN1CCc2cccc3c2C1Cc1ccc(O)c(O)c1-3 (stereo not given) | -7% | 1% | 123* | 0% | -1% | 65
O=[N+]([O-])c1ccc(N/N=C/c2cn(Cc3ccc(F)cc3)c3ccccc23)nc1 | -15% | 7% | -2 | 3% | -6% | -54*
CC(=O)Oc1c(Cl)cc(Cl)cc1/C=C/c1ccc2ccccc2n1 | ? | -1% | 39* | ? | 1% | 39
Cc1ccc(-n2nc(CO)c(C(=O)NCCO)n2)cc1 | nt | nt | 12 | nt | nt | nt
COc1cccc(CN2CCN(c3ncccn3)CC2)c1 | -9% | -3% | 35* | 2% | 0% | -59*
Cc1cc(F)ccc1NC(=O)C1CCCN(S(=O)(=O)c2ccc3c(c2)CCCC(=O)N3)C1 (stereo not given) | nt | nt | 3 | nt | nt | nt
CN(C)CCNC(=O)c1ccc2c(c1)N(Cc1ccccc1)C(=O)c1ccccc1S2(=O)=O | nt | nt | -9 | nt | nt | nt
COc1ccccc1N1CCN(C2CC(=O)N(c3cccc(Cl)c3)C2=O)CC1 (stereo not given) | -4% | 3% | -15 | 0% | 2% | -14
O=S(=O)(CC(CN1CCCCC1)N1CCCCC1)c1ccc2ccccc2c1 (stereo not given) | -4% | -1% | -26 | 1% | -3% | -85*
CCOC(=O)C(=CNc1cc(C)nn1-c1ccccc1)C(=O)OCC | 16% | -1% | 98* | -1% | -3% | 20
CC(C)(C)c1ccc(OCC(=O)NCCN2CCCC2)cc1 | 2% | -6% | 0 | 0% | 1% | -57*
N#C/C(=C/c1ccc(N2CCOCC2)o1)c1nc2ccccc2[nH]1 | ? | ? | -1 | ? | -9% | 25
Cc1cccc(-c2nc3c4ccccc4nc(NCc4ccccc4Cl)n3n2)c1 | nt | nt | -15 | nt | nt | nt
O=C(/C=C\c1ccccc1)NC1CC(=O)N(c2ccccc2)C1 (stereo not given) | nt | nt | 45* | nt | nt | nt
COc1ccc(CN2CCN(c3ccccn3)CC2)cc1OCc1ccccc1 | -11% | -1% | -20 | -5% | 1% | -69*
N#Cc1nc(COc2ccccc2Cl)oc1NCc1cccnc1 | 21µM* | -4% | 3 | ? | 0% | 15
CN(CC(=O)Nc1cc(S(=O)(=O)N2CCCCCC2)ccc1Cl)Cc1ccc2c(c1)OCO2 | -10% | -4% | -22 | 1% | 0% | -54*
CCNc1ccc(Br)cc(C(=O)/C=C/c2ccc(Cl)cc2)c1=O | -15% | -2% | -22 | ? | -1% | ?
COc1ccc(-c2[nH][nH]c(=O)c2NC(=O)c2ccccc2Br)cc1 | nt | nt | -6 | nt | nt | -53*
CN1CCN(c2nc(-c3cccs3)cc(C(F)(F)F)n2)CC1 | 0% | -4% | -5 | 0% | 1% | -94*
COc1ccccc1NC(=O)C1=C(C)Nc2c(C(=O)Nc3ccc(C)cc3)cnn2C1c1cccc(OC)c1OC (stereo not given) | nt | nt | 1 | nt | nt | nt
SMILES | Rango release inh | TSG101-PTAP inh | DRD3 agonist | Rango-impB inh | MmCpn inh | DRD3 antagonist
CC1=C(C(=O)OC2CCCCCC2)C(c2cccc(Cl)c2)CC(=O)N1 (stereo not given) | nt | nt | 3 | nt | nt | nt
COc1ccc(CC(=O)NCc2ccc3c(c2)CCN3C(C)=O)cc1 | nt | nt | 5 | nt | nt | nt
O=C(NCC(c1ccco1)N1CCc2ccccc2C1)c1ccccc1 (stereo not given) | -4% | -7% | -34 | -7% | 1% | -53*
CCC(C(=O)Nc1ccccc1F)n1nc(C)c2c(C)n(-c3ccccc3)nc2c1=O (stereo not given) | -1% | 0% | 2 | 0% | -1% | 14
O=[N+]([O-])c1c(NCCCO)cc(SCc2ccco2)c2nonc12 | -12% | -2% | -7 | -4% | -2% | -63*
CCOc1ccc(NC(=O)Cn2cnc3nc4c(cc3c2=O)CCCC4)cc1 | nt | nt | 4 | nt | nt | nt
COc1nc(NC(C)C)nc(N(C#N)CN2C(=O)c3ccccc3S2(=O)=O)n1 | 0% | -2% | -3 | 1% | -1% | -58*
Cc1cc2c(cc1C)N(CC(=O)N1CCCC1)C(=O)CC(c1ccccc1)=N2 | -3% | -5% | -1 | 2% | -1% | -75*
O=S(=O)(c1ccc(OCC(O)CN2CCN(c3ccccc3O)CC2)cc1)N1CCOCC1 (stereo not given) | -16% | -5% | 19 | -4% | 1% | -25
CC(C)(C)c1ccc(S(=O)(=O)N2CCc3nc4ccccc4c(C(=O)O)c3C2)cc1 | -13% | -3% | -3 | 0% | -2% | 10
Cc1ccc(CCNC(=O)c2cc3sccc3n2Cc2ccc(F)cc2)cc1 | nt | nt | -19 | nt | nt | nt
COc1ccc(C)cc1Nc1ccc(C(=O)O)cc1[N+](=O)[O-] | 1% | -1% | -10 | -1% | -5% | ?
COc1cc2c(cc1OC)n(CC(=O)Nc1ccccc1)c(=O)n1nc(-c3ccccc3)nc21 | nt | nt | 7 | nt | nt | nt
CCCn1nc2cc(C(=O)NCc3ccc(OC)cc3)ccc2c1OCC | 0% | 3% | -4 | 0% | -3% | 0
O=C(Nc1cc(-c2nc3ccccc3o2)ccc1Cl)c1ccc(N2CCCCC2)c([N+](=O)[O-])c1 | nt | nt | 7 | nt | nt | nt
COc1cccc(NC(=O)C(=O)NCCc2csc(-c3ccc(C)cc3)n2)c1 | nt | nt | 11 | nt | nt | nt
